Source: PubChem BioAssay (Tox21)
Results filed as inconclusive are left out. The source made the active and inactive calls. The call rests on the fitted dose curve; in most records, active means well fitted curve in the direction sought with a large enough effect in the repeat runs; inconclusive means weak or mixed curves; inactive means no such curve, though single readings can be large; an effect the other way counts as inactive or inconclusive.

Legend:
[1] = Human pregnane X receptor (PXR) small molecule agonists, qHTS cell viability counter screen (AID 1346977); further: nearly all actives have a fitted effect of over 50% in size; further: potency means the concentration at half of the fitted maximal effect
Outline: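 PXR-Luc HepG2 cells in medium with 5% charcoal-stripped FBS were pre-incubated 5hr, then exposed to compounds for 24hr at 37C. Viability was read in the same wells by CellTiter-Fluor fluorescence, reagent added after 23hr with a 1hr incubation.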

[2] = Caspase-3/7 induction in CHO-K1 cells by small molecules, qHTS cell viability counter screen (AID 1346979); further: nearly all actives have a fitted effect of over 35% in size; further: potency means the concentration at half of the fitted maximal effect
Outline: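 Wild-type CHO-K1 cells were seeded at 1,500 per well, rested 5hr at 37 C, then exposed to compounds in DMSO. After 16hr, CellTiter-Fluor reagent was added and fluorescence read 1hr later as the viability measure.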

[3] = Caspase-3/7 induction in CHO-K1 cells by small molecules, qHTS assay (AID 1346980); further: nearly all actives have a fitted effect of over 15% in size
Outline: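 Luminescent Caspase-Glo 3/7 read (30min, room temperature) quantified apoptosis induction. Cells were wild-type CHO-K1, treated with compound for 17hr at 37 C and 5% CO2.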

[4] = Caspase-3/7 induction in HepG2 cells by small molecules, qHTS cell viability counter screen (AID 1346981); further: series mostly up to about 92 µM; nearly all actives have a fitted effect of over 30% in size
Outline: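 Wild-type HepG2 cells, 2,000/well, settled 5 hr at 37 C, 5% CO2 before compound addition. Viability read by CellTiter-Fluor fluorescence, reagent added after 16 hr compound exposure, then 1 hr at 37C, in the same wells as the caspase read.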

[5] = molecular target: Nuclear receptor subfamily 1 group I member 2 (Homo sapiens) (UniProt O75469); test: Human pregnane X receptor (PXR) small molecule agonists, qHTS assay (AID 1346982); further: nearly all actives have a fitted effect of over 35% in size; further: potency means the concentration at half of the fitted maximal effect
Outline: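 PXR-Luc HepG2 reporter cells (CYP3A4-driven luciferase) in 5% charcoal-stripped FBS medium, plated 5 h before compound addition, then treated 24 h at 37C. Luciferase read by ONE-Glo luminescence after 30 min at room temperature.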

[6] = molecular target: Cytochrome P450 2D6 (Homo sapiens) (UniProt P10635); test: Cytochrome P450 Family 2 Subfamily D Member 6 (CYP2D6) small molecule antagonists: luciferase reporter qHTS assay (AID 1671196); further: nearly all actives have a fitted effect of over 50% in size; further: potency means the concentration at half of the fitted maximal effect; on activity change, negative = inhibition: series mostly up to about 120 µM
Outline: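 Cell-free P450-Glo system: CYP2D6 with proluciferin substrate was pre-incubated with compound for 10 min, then reacted with NADPH regeneration for 1 h at room temperature. Luciferin product was detected after 20 min, and data were reported as relative luminescence units.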

[7] = molecular target: Cytochrome P450 2C19 (Homo sapiens) (UniProt P33261); test: Cytochrome P450 Family 2 Subfamily C Member 19 (CYP2C19) small molecule antagonists: luciferase reporter qHTS assay (AID 1671197); further: nearly all actives have a fitted effect of over 65% in size; further: potency means the concentration at half of the fitted maximal effect; on activity change, negative = inhibition: series mostly up to about 120 µM
Outline: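 Quantitative high-throughput screen of the Tox21 library using CYP2C19 with proluciferin substrate. Reaction: NADPH regeneration, 37C, 1 h, after 10 min compound preincubation at room temperature. Readout: luminescence.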

[8] = molecular target: Cytochrome P450 2C9 (Homo sapiens) (UniProt P11712); test: Cytochrome P450 Family 2 Subfamily C Member 9 (CYP2C9) small molecule antagonists: luciferase reporter qHTS assay (AID 1671198); further: nearly all actives have a fitted effect of over 50% in size; further: potency means the concentration at half of the fitted maximal effect; on activity change, negative = inhibition: series mostly up to about 120 µM
Outline: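 Enzyme-substrate mix preincubated with compound 10 min at room temperature; reaction started with NADPH regeneration solution, 1 h 37C. Luminescent luciferin product read after 20 min detection reagent.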

[9] = molecular target: Cytochrome P450 1A2 (Homo sapiens) (UniProt P05177); test: Cytochrome P450 Family 1 Subfamily A Member 2 (CYP1A2) small molecule antagonists: luciferase reporter qHTS assay (AID 1671199); further: nearly all actives have a fitted effect of over 50% in size; further: potency means the concentration at half of the fitted maximal effect; on activity change, negative = inhibition: series mostly up to about 120 µM
Outline: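 P450-Glo CYP1A2 enzyme–proluciferin substrate mix with compound 10 min at room temperature, then NADPH regeneration 1 h at room temperature. Luciferin detection reagent added, luminescence read after 20 min; furafylline positive control.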

[10] = molecular target: Voltage-gated inwardly rectifying potassium channel KCNH2 (Homo sapiens) (UniProt Q12809); test: Human Ether-a-go-go-Related Gene (hERG) channel small molecule antagonists: fluorescence cell-based qHTS assay (AID 1671200); further: nearly all actives have a fitted effect of over 50% in size; further: potency means the concentration at half of the fitted maximal effect;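 on activity change, negative = inhibition: hERG-expressing U2OS cells given a thallium stimulus after FluxOR II dye loading; series mostly up to about 77 µM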
Outline: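 U2OS cells expressing the channel were plated at 1000 cells/well, incubated overnight at 37 C, then loaded with FluxOR II thallium-sensitive dye for 1 h at room temperature in the dark, with a further 10 min at room temperature before stimulation.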

[11] = molecular target: Cytochrome P450 3A4 (Homo sapiens) (UniProt P08684); test: Cytochrome P450 Family 3 Subfamily A Member 4 (CYP3A4) small molecule antagonists: luciferase reporter qHTS assay (AID 1671201); further: nearly all actives have a fitted effect of over 50% in size; further: potency means the concentration at half of the fitted maximal effect; on activity change, negative = inhibition: series mostly up to about 120 µM
Outline: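 P450-Glo CYP3A4 system with proluciferin substrate; compounds preincubated 10 min RT with enzyme-substrate mix, then NADPH regeneration added for 1 h RT. Detection reagent 20 min, luminescence read as relative luminescence units.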

[12] = Caspase-3/7 induction in HepG2 cells by small molecules, qHTS assay (AID 1346978); further: nearly all actives have a fitted effect of over 15% in size; further: potency means the concentration at half of the fitted maximal effect
Outline: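 Caspase-3/7 induction was measured by Caspase-Glo 3/7 luminescence (30 min, room temperature) after a 17 hr compound exposure of wild-type HepG2 cells seeded at 2,000 per well and pre-incubated 5 hr.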

[13] = molecular target: Nuclear receptor subfamily 1 group I member 2 (Rattus norvegicus) (UniProt Q9R1A7); test: Rat pregnane X receptor (rPXR) activation by small molecules, qHTS assay (AID 1346983); settings: rPXR luciferase reporter cells, One-Glo luminescence, 24 h; max activation: hits give high values; further: nearly all actives have a fitted effect of over 20% in size
Outline: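 Luminescent readout (One-Glo luciferase, 30 min room temperature) followed 24 hr compound treatment at 37 C of rPXR cells plated 2,000 per well and preincubated 5hr; qHTS format with compounds delivered in DMSO.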

[14] = molecular target: Nuclear receptor subfamily 1 group I member 2 (Homo sapiens) (UniProt O75469); test: CYP3A4 induction through human pregnane X receptor (PXR) by small molecules, qHTS assay (AID 1346984); further: nearly all actives have a fitted effect of over 40% in size
Outline: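 DPX-2 HepG2 cells carrying a PXR response element and CYP3A4-promoter luciferase construct, treated with compounds 24 hr at 37C. Then P450-Glo CYP3A4 Luciferin-IPA substrate (3uM final) for 3 hr at 37C, One-Glo added, luminescence read.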

[15] = molecular target: Nuclear receptor subfamily 1 group I member 2 (Homo sapiens) (UniProt O75469); test: Human pregnane X receptor (PXR) activation by small molecules, qHTS assay (AID 1346985); further: nearly all actives have a fitted effect of over 40% in size
Outline: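 DPX-2 cells (HepG2 co-transfected with a PXR response element and a CYP3A4-promoter luciferase construct) were seeded at 2,000 per well, rested 5 hr at 37C, then exposed to DMSO-dissolved compounds for 24 hr. Activation was read as luciferase luminescence.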
On the % scale 0 is the no-effect control and ±100 the full control effect.

Chain of Cytochrome P450 3A4 (Homo sapiens) (P08684 whole entry, looked up): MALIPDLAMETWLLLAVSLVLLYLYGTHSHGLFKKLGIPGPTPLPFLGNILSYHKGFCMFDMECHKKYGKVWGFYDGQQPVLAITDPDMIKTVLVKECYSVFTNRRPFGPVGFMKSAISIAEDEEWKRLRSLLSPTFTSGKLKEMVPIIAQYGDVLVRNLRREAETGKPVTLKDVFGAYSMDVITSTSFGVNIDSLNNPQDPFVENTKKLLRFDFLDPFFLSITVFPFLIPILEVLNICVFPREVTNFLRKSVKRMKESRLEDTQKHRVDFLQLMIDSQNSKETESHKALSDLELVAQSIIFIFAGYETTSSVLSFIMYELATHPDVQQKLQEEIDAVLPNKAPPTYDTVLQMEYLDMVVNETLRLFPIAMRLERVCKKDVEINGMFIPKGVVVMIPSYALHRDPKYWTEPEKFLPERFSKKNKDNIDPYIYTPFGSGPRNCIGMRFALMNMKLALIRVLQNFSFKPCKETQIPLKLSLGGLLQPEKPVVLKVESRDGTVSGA
Chain of Nuclear receptor subfamily 1 group I member 2 (Homo sapiens) (O75469 whole entry, looked up): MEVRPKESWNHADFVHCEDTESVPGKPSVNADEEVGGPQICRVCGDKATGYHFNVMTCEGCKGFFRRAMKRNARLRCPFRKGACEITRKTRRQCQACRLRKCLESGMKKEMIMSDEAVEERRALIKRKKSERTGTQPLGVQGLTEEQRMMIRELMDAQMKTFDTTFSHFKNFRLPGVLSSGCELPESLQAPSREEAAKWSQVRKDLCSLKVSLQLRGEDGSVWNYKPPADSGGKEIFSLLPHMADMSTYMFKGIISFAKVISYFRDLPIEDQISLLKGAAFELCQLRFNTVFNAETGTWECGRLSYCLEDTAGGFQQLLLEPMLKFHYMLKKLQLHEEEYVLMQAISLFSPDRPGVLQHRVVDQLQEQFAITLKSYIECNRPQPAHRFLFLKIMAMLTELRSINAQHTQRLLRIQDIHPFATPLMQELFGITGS
Chain of Cytochrome P450 2C9 (Homo sapiens) (P11712 whole entry, looked up): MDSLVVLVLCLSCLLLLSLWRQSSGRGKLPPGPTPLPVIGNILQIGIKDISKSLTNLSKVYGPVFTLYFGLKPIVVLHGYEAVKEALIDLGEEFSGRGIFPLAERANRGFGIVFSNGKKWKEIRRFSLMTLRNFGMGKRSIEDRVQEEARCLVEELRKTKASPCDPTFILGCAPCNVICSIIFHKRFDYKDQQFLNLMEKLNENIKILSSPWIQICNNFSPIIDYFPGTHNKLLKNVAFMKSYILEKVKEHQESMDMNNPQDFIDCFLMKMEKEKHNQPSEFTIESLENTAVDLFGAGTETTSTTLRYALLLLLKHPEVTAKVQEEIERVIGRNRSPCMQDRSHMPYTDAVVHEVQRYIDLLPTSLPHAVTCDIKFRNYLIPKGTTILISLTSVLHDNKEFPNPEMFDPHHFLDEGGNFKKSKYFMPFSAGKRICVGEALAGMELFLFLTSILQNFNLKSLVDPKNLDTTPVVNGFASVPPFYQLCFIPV
Chain of Cytochrome P450 2C19 (Homo sapiens) (P33261 whole entry, looked up): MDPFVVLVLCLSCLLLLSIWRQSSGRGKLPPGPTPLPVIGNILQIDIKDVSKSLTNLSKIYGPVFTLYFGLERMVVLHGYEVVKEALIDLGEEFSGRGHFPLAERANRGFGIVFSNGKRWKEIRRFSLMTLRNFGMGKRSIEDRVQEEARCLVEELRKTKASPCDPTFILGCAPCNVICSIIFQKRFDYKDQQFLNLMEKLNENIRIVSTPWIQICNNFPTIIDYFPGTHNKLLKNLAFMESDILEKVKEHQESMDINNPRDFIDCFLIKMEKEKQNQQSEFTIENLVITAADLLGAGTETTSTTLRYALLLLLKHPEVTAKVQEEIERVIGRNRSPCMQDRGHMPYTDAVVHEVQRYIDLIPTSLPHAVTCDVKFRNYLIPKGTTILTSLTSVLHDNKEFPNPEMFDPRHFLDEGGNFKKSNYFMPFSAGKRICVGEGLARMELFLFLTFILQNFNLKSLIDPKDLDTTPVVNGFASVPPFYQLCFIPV
Chain of Voltage-gated inwardly rectifying potassium channel KCNH2 (Homo sapiens) (Q12809 whole entry, looked up): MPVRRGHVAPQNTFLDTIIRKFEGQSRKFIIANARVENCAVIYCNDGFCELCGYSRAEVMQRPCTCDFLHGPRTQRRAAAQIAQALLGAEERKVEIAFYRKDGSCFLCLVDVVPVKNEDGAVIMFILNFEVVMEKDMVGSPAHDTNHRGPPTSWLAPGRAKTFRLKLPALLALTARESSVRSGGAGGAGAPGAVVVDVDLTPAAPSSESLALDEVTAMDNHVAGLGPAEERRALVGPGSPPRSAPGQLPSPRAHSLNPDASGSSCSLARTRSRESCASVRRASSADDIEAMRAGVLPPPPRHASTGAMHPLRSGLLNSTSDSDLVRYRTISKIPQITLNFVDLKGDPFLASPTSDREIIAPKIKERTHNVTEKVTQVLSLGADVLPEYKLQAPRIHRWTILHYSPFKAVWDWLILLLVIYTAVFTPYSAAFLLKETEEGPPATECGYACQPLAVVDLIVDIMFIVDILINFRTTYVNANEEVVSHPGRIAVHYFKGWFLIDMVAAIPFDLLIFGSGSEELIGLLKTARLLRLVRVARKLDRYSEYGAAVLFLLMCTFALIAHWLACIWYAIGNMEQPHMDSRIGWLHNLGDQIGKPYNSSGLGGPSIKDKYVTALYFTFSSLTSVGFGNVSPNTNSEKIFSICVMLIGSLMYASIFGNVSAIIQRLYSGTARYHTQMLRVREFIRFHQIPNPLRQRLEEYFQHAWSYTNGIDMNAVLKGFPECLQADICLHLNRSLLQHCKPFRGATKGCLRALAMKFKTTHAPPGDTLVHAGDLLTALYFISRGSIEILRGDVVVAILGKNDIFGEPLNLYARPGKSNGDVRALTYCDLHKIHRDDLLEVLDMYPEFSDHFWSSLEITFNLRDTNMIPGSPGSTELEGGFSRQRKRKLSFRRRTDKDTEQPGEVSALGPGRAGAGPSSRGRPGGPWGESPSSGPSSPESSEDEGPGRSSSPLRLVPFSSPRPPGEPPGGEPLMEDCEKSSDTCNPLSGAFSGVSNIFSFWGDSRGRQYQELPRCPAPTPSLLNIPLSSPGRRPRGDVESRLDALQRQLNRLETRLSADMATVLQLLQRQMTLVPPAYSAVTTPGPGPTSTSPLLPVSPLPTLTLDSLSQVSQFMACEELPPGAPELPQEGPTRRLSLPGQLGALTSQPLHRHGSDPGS
Chain of Cytochrome P450 1A2 (Homo sapiens) (P05177 whole entry, looked up): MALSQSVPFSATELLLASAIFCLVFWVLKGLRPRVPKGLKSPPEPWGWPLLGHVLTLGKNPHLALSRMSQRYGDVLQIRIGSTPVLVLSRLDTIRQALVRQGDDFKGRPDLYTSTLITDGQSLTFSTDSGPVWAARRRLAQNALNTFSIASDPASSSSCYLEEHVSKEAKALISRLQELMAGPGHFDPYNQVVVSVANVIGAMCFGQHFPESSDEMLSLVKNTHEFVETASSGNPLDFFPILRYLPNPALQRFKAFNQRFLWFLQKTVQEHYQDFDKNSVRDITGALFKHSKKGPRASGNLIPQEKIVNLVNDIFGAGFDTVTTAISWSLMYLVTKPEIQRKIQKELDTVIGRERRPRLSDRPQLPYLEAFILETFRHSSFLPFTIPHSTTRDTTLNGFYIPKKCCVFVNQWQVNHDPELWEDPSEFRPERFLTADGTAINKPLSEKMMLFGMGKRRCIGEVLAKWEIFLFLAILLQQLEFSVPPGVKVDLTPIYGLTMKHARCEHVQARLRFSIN
Chain of Cytochrome P450 2D6 (Homo sapiens) (P10635 whole entry, looked up): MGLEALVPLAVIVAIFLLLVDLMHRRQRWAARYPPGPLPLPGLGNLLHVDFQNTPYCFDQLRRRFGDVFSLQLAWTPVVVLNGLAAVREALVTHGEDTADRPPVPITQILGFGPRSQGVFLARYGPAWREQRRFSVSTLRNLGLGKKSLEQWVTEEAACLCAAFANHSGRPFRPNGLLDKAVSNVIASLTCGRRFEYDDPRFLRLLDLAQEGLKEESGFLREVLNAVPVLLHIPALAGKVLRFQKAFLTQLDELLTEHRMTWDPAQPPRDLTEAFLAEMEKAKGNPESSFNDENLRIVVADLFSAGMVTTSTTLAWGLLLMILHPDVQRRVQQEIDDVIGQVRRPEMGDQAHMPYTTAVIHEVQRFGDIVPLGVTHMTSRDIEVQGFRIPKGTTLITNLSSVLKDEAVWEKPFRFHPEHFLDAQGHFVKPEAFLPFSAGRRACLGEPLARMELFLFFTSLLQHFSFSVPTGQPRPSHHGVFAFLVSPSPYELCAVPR
Chain of Nuclear receptor subfamily 1 group I member 2 (Rattus norvegicus) (Q9R1A7 whole entry, looked up): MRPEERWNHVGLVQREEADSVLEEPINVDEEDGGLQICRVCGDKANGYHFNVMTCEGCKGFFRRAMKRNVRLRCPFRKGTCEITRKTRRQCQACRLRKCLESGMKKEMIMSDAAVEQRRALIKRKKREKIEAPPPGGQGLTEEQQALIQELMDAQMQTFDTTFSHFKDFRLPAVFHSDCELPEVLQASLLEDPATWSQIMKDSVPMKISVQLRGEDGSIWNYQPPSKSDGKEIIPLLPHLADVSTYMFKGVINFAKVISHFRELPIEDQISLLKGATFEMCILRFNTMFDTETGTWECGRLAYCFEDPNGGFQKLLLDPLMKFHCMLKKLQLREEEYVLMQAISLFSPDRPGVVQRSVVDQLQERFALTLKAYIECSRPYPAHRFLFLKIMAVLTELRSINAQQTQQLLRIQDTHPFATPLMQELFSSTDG

CC1CCCC(=O)C1=O (configuration not stated)
inactive: Potency [1] | Potency [2] | outcome [3] | Potency [4] | Potency [5] | Potency [6] | Potency [7] | Potency [8] | Potency [9] | Potency [10] | Potency [11]

CC(C)(O)c1coc(S(=O)(=O)NC(=O)Nc2c3c(cc4c2CCC4)CCC3)c1
active: Potency [7] 35.6 µM | Potency [8] 25.2 µM | Potency [9] 17.8 µM | Potency [11] 22.4 µM
inactive: Potency [1] | Potency [2] | outcome [3] | Potency [4] | Potency [5] | Potency [6] | Potency [10]

CCC(Cl)CC(Cl)C(Cl)C(Cl)C(Cl)C(C)Cl (configuration not stated)
inactive: activity change, negative = cytotoxicity [1] -5.6% [at 19 µM] | activity change, negative = cytotoxicity [2] 10.4% [at 19 µM] | caspase-3/7 activation [3] -6.38% [at 19 µM] | activity change, negative = cytotoxicity [4] 1.11% [at 19 µM] | activity change, negative = inhibition [6] -20% [at 23.6 µM]
active: Potency [5] 1.19 µM | Potency [7] 1.73 µM | Potency [8] 1.38 µM

O=C1OC(=O)c2c(Br)c(Br)c(Br)c(Br)c21
inactive: Potency [1] | Potency [2] | outcome [3] | Potency [4] | Potency [5] | Potency [6] | Potency [7] | Potency [8] | Potency [9] | Potency [10]

O=C(c1ccccc1)c1ccc(O)cc1
active: Potency [5] 61.8 µM | Potency [6] 40.4 µM | Potency [7] 40.4 µM
inactive: Potency [1] | Potency [12] | outcome [3] | Potency [4] | Potency [8] | Potency [10] | Potency [11]

O=C(O)CCCc1c[nH]c2ccccc12
inactive: Potency [1] | Potency [12] | outcome [3] | Potency [5] | Potency [6] | Potency [8] | Potency [9] | Potency [10]

CCN(CC)c1cccc(O)c1
inactive: Potency [1] | Potency [2] | outcome [3] | Potency [4] | Potency [10]
active: Potency [5] 35.1 µM | Potency [6] 36.3 µM | Potency [7] 5.13 µM | Potency [9] 64.6 µM | Potency [11] 20.4 µM

CC(CCc1ccc(O)cc1)NCCc1ccc(O)c(O)c1 (configuration not stated)
inactive: Potency [1] | Potency [12] | outcome [3] | Potency [4] | Potency [5] | Potency [7] | Potency [8] | Potency [9] | Potency [11]
active: Potency [6] 15.5 µM | Potency [10] 13.4 µM

C=C(C)C(=O)OCCC(F)(F)C(F)(F)C(F)(F)C(F)(F)C(F)(F)C(F)(F)F
inactive: Potency [1] | Potency [12] | outcome [3] | Potency [4] | Potency [5] | Potency [6] | Potency [7] | Potency [8] | Potency [10] | Potency [11]

O[C@@H](CNC[C@H](O)[C@H]1CCc2cc(F)ccc2O1)[C@@H]1CCc2cc(F)ccc2O1
inactive: Potency [5] | Potency [7] | Potency [8] | Potency [9]
active: Potency [1] 29.8 µM | Potency [12] 33.5 µM | Potency [2] 33.5 µM | Potency [6] 0.275 µM | Potency [10] 2.68 µM

COc1cc(C(C)=O)ccc1OCCCN1CCC(c2noc3cc(F)ccc23)CC1
active: Potency [6] 11 µM | Potency [10] 1.07 µM
inactive: Potency [1] | Potency [12] | outcome [3] | Potency [7] | Potency [9]

Cc1ccc(Cl)cc1N
inactive: Potency [1] | Potency [12] | outcome [3] | Potency [4] | Potency [10]
active: Potency [5] 55.5 µM | Potency [7] 36.2 µM

CC(C)(C)S
active: Potency [6] 7.34 µM | Potency [7] 41.3 µM
inactive: Potency [1] | Potency [2] | outcome [3] | Potency [4] | Potency [5] | Potency [10]

O=C1CC[C@@H](C(=O)O)N1
inactive: Potency [1] | Potency [2] | outcome [3] | Potency [4] | Potency [5] | max activation [13] -5.25% | Potency [14] | Potency [15] | Potency [7] | Potency [8] | Potency [9] | Potency [10]

CC/C=C\C/C=C\C/C=C\CCCCCCCC(=O)OCC
inactive: Potency [1] | Potency [12] | Potency [4] | Potency [10]
active: Potency [7] 64.8 µM | Potency [8] 40.9 µM | Potency [11] 72.7 µM

Nc1nc2ccc(OC(F)(F)F)cc2s1
active: Potency [5] 13.3 µM
inactive: Potency [1] | Potency [12] | outcome [3] | Potency [4]

CCCCCCCC(=O)Oc1c(Br)cc(C#N)cc1Br
active: Potency [7] 35.5 µM | Potency [8] 39.8 µM
inactive: Potency [1] | Potency [12] | outcome [3] | Potency [5] | Potency [11]

CC(=O)OCC(=O)[C@@]1(OC(C)=O)[C@@H](C)C[C@H]2[C@@H]3C[C@H](F)C4=CC(=O)C=C[C@]4(C)[C@@]3(F)[C@@H](O)C[C@@]21C
inactive: Potency [1] | Potency [12] | Potency [2] | outcome [3] | Potency [6] | Potency [7] | Potency [10]

O=CNNC=O
inactive: Potency [1] | Potency [2] | outcome [3] | Potency [4] | Potency [5] | Potency [6] | Potency [7] | Potency [8] | Potency [10]

CCCc1nc2c(C)cc(-c3nc4ccccc4n3C)cc2n1Cc1ccc(-c2ccccc2C(=O)O)cc1
active: Potency [7] 7.76 µM | Potency [8] 7.76 µM
inactive: Potency [1] | Potency [12] | outcome [3] | max activation [13] -2.19% | Potency [6] | Potency [10]

Oc1ccc2c(c1)Cc1ccccc1-2
active: Potency [5] 30.6 µM | Potency [7] 28.3 µM | Potency [8] 35.6 µM
inactive: Potency [1] | Potency [12] | outcome [3] | Potency [4] | Potency [6] | Potency [10]

COc1cc(OC)c2ccc(=O)oc2c1
active: Potency [9] 7.96 µM | Potency [11] 39.9 µM
inactive: Potency [1] | Potency [12] | outcome [3] | Potency [4] | Potency [5] | Potency [10]

CCCCCCCCCCCCCOS(=O)(=O)O
inactive: Potency [1] | Potency [12] | outcome [3] | Potency [4] | Potency [5] | Potency [6] | Potency [7] | Potency [9] | Potency [10] | Potency [11]
